Assay results: PubChem BioAssay (NCI)
The panel holds about 79,000 compounds, 15% with a hit somewhere; the sample as a whole holds those more often. Cut-off read from the data, not from the text of the source: active = growth inhibition above about 70%; inactive = the rest.

Experiments:
[1] = NCI Yeast Anticancer Drug Screen. Data for the rad50 strain (AID 155);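 note: 0% = growth of vehicle-only cultures of the same strain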; settings: S. cerevisiae rad50 strain growth inhibition; at 50.0 µM; stronger effect = higher value
In short: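 Inhibition values express reduced yeast growth in compound-treated cultures relative to vehicle-treated controls.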

[2] = NCI Yeast Anticancer Drug Screen. Data for the mec2-1 strain (AID 157); settings: S. cerevisiae mec2-1 strain, at 50.0 µM, stronger effect = higher value
In short: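 Strain: mec2-1 (DNA repair/cell cycle alteration). Compound exposure, then growth measured; inhibition expressed relative to vehicle.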

[3] = NCI Yeast Anticancer Drug Screen. Data for the sgs1 mgt1 strain (AID 161);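 note: 0% = growth of cultures given vehicle only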; settings: S. cerevisiae sgs1 mgt1 strain, at 50.0 µM, stronger effect = higher value
In short: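 Genetically altered yeast, compound exposure, growth inhibition relative to vehicle.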

[4] = NCI Yeast Anticancer Drug Screen. Data for the cln2 rad14 strain (AID 165);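 note: 0% = growth equal to vehicle treated cultures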; settings: S. cerevisiae cln2 rad14 strain, at 50.0 µM, stronger effect = higher value
In short: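 Compounds are applied to the cln2 rad14 yeast strain, and growth is then compared with that of vehicle-treated cultures to give inhibition.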

[5] = NCI Yeast Anticancer Drug Screen. Data for the bub3 strain (AID 167); settings: S. cerevisiae bub3 mutant strain, at 50.0 µM, stronger effect = higher value
In short: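 Steps: expose the mutant yeast strain to compound; grow alongside vehicle-treated cultures; measure growth; express inhibition against the vehicle cultures.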

[6] = NCI Yeast Anticancer Drug Screen. Data for the mlh1 rad18 strain (AID 175); settings: S. cerevisiae mlh1 rad18 strain growth inhibition; at 50.0 µM; stronger effect = higher value
In short: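 Read-out is yeast growth inhibition, calculated against vehicle-only controls. The compound was applied to a strain engineered with DNA damage repair alterations.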

Measured: growth inhibition

Nc1ccc(Cl)cc1N=Cc1ccccc1[N+](=O)[O-]
inactive: [1] 35.5% | [2] 13.8% | [3] 49.5% | [4] -47.5% | [5] 17.6% | [6] 12.9%

Cc1c(C(=O)CC(=O)C(=O)Nc2ccc(Cl)cc2)[n+](=O)c2ccccc2n1[O-]
inactive: [1] 9.9% | [2] -2.25% | [3] 0.65% | [4] 19.4% | [5] 8.35% | [6] -0.3%

O=[N+]([O-])c1ccc(N/N=C(/c2ccc(Cl)cc2)c2ccccc2Cl)c([N+](=O)[O-])c1
inactive: [1] -15.8% | [2] 1.2% | [3] -6.25% | [4] -16.8% | [5] 3.35% | [6] 21.4%

O=C1OC(=O)C2CCCCC12 (stereo not given)
inactive: [1] 29.9% | [2] -11.9% | [3] -11.4% | [4] -48.3% | [5] 8.95% | [6] 18.9%

O=C(O)c1ccc(O)c2ccccc12
inactive: [1] -21.9% | [2] -21.2% | [3] -15.4% | [4] -24.7% | [5] -13.1% | [6] -21.9%

CCCCNCCCC
inactive: [1] 2.15% | [2] 2% | [3] -27.1% | [4] -3.65% | [5] -8% | [6] -16.6%

Cn1c(=O)c2c(nc(Cl)n2Cc2ccc([N+](=O)[O-])cc2)n(C)c1=O
inactive: [1] -2.35% | [2] 20% | [3] -2.55% | [4] -39.3% | [5] 20.1% | [6] 1%

O=C1NNC=Nc2ccc(cc2)S(=O)(=O)c2ccc(cc2)N=CNNC1=O
inactive: [1] 41.5% | [2] -1.9% | [3] -20.1% | [4] -9.15% | [5] -5.85% | [6] -45.9%

O=C(c1ccccc1Cl)c1ccc2ccccc2c1C(=O)O
inactive: [1] 2.5% | [2] -0.55% | [3] -0.6% | [4] 6% | [5] -10% | [6] 2.95%

Cc1nc(Nc2ccc(Cl)c(Cl)c2)sc1C(/C=C/c1ccc2c(c1)OCO2)=N/Nc1ccc([N+](=O)[O-])cc1[N+](=O)[O-]
inactive: [1] -21.2% | [2] -14.3% | [3] 3.75% | [4] 3.45% | [5] -9.55% | [6] 2.45%

CC(NC(=O)C(C)NC(=O)C(N)CCP(C)(=O)O)C(=O)O (stereo not given)
inactive: [1] -20.6% | [2] -15% | [3] -15.2% | [4] -8.2% | [5] -12.2% | [6] -9.2%

Cn1ccc(=S)c2ccccc21
inactive: [1] 18.2% | [2] 1.25% | [3] 9.6% | [4] -56.1% | [5] -2.15% | [6] 19.5%

O=C(OCc1c(-c2ccccc2)nn(-c2ccccc2)c1COC(=O)Oc1ccccc1)Oc1ccccc1
inactive: [1] -2.8% | [2] -14.6% | [3] -11.8% | [4] 17.8% | [5] -11.2% | [6] 10.2%

O=c1[nH]nc(S(=O)(=O)NC2CCCCC2)c(=O)[nH]1
inactive: [1] 12.6% | [2] -13.1% | [3] -7.3% | [4] -20.9% | [5] 2.65% | [6] 5.6%

CCOC(=O)C1OC1(C)CC (stereo not given)
inactive: [1] 4.1% | [2] 1% | [3] 10.3% | [4] -5.85% | [5] -5.25% | [6] -21.4%

CC(=O)OCCC(=O)Nc1cc([N+](=O)[O-])ccc1OCc1ccccc1
inactive: [1] 7.05% | [2] 1.6% | [3] -6.45% | [4] -3.8% | [5] 3.65% | [6] -16%

CC(C)CCCC(C)C1CCC2C3CC([N+](=O)[O-])=C4CC(O[N+](=O)[O-])CCC4(C)C3CCC12C (stereo not given)
inactive: [1] 50.4% | [2] 20.1% | [3] 37.1% | [4] 23.6% | [5] 1.95% | [6] 20.2%

O=C(O)COc1cc2c(cc1Cc1ccc3c(c1)OCO3)OCO2
inactive: [1] 2.5% | [2] 13.1% | [3] 0.25% | [4] 1.15% | [5] 10.3% | [6] 8.35%

NC(=O)C(=O)NNC(=O)Nc1ccc(Cl)cc1
inactive: [1] 16.8% | [2] 12.3% | [3] 7.8% | [4] -13.3% | [5] 1.75% | [6] 20.8%

COC(=O)Oc1nn(C(=O)OC)c(=O)c2ccccc12 (tested in a mixture with another compound)
inactive: [1] -5.85% | [2] 3.1% | [3] 3% | [4] -0.8% | [5] 11.3% | [6] 33.5%

Nc1ccnn2c(-c3ccccc3)nnc12
inactive: [1] -0.55% | [2] 1.85% | [3] -5.7% | [4] 4.25% | [5] 12.4% | [6] 2.35%

O=C(Cc1ccccc1)N/N=C(\C1=Nc2ccc([N+](=O)[O-])cc2NC1O)C(O)c1ccc([N+](=O)[O-])cc1 (stereo not given)
inactive: [1] 10% | [2] 9.6% | [3] 1.7% | [4] 18.2% | [5] 20.6% | [6] 18.2%

CC(=O)Nc1ccc(O)c(CN2CCN(c3ccccc3)CC2)c1
inactive: [1] 33.1% | [2] 16% | [3] 17.6% | [4] 47.2% | [5] 12.1% | [6] 20.3%

O=C1CC2CCCCC2CC1c1ccccc1 (stereo not given)
inactive: [1] 6.35% | [2] -0.4% | [3] -4.55% | [4] -22.6% | [5] -22.5% | [6] -12.2%

NNC(=O)COCC(=O)NN
inactive: [1] -17.5% | [2] -27.2% | [3] -24.5% | [4] -9.1% | [5] -15.2% | [6] -25.1%

O=S=Nc1ccc([N+](=O)[O-])cc1Cl
inactive: [1] 5.7% | [2] -1.15% | [3] -2.9% | [4] -33.6% | [5] 10.7% | [6] 16.6%

COc1ccc(/C=C2/CSC/C(=C/c3ccc(OC)c(OC)c3)C2=O)cc1OC
inactive: [1] -16.2% | [2] 11.7% | [3] 6.8% | [4] -40.8% | [5] 10.2% | [6] -1.35%

COc1cc(C2OCC3C(c4ccc(O)c(OC)c4)OCC23)ccc1O (stereo not given)
inactive: [1] 6% | [2] -20.4% | [3] 10.9% | [4] 23.4% | [5] 0.2% | [6] 14.6%

CC(O)C1OC(n2cnc3c(=S)nc[nH]c32)C(O)C1O (stereo not given)
inactive: [1] 7.5% | [2] 15.7% | [3] 0.6% | [4] -98.1% | [5] -4.85% | [6] -13.3%

CCCc1ncc(C[n+]2ccccc2C)c(N)n1
inactive: [1] 11.8% | [2] -15.1% | [3] 23.2% | [4] 25.4% | [5] 10.7% | [6] 8.25%

CCCCCCCc1cc(OC(=O)c2c(C)cc(OC)cc2O)cc(O)c1C(=O)O
inactive: [1] 13.4% | [2] -16.2% | [3] 8.65% | [4] -10% | [5] -14.2% | [6] 16.8%

CCCCCC/C=N\NC(N)=S
inactive: [1] -17.1% | [2] 14.2% | [3] 30.4% | [4] -71.1% | [5] 17.9% | [6] 28.2%

Clc1ccc(Nc2nc3ccccc3nc2-c2cccs2)cc1Cl
inactive: [1] -13.4% | [2] 4.55% | [3] 1.2% | [4] -7.5% | [5] -3.05% | [6] -2.1%

CCc1cc2c(c3c1CCCC3=O)CC1(C2)Cc2cc(CC)c3c(c2C1)C(=O)CCC3
inactive: [1] 6.05% | [2] -9.9% | [3] -3.6% | [4] 5.4% | [5] 10.7% | [6] 4.5%

Nc1ccc(P(=O)(O)c2ccc(N)cc2Br)c(Br)c1
inactive: [1] 35.1% | [2] -6.1% | [3] 18.4% | [4] 1.55% | [5] -4% | [6] -6.8%

CC(=O)Oc1c(OC(C)C)c(C)c(O[Si](C(C)C)(C(C)C)C(C)C)c2[nH]c3ccccc3c12
inactive: [1] 33.9% | [2] -5.05% | [3] -23.2% | [4] -10.9% | [5] -12.4% | [6] -29.7%

COc1coc(/C=C/C(=O)c2ccc(O)c(O)c2)cc1=O
inactive: [1] -11.9% | [2] 12.7% | [3] 10.3% | [4] -11.8% | [5] -6.25% | [6] -32.5%

Cc1nc(C(N)=S)sc1C(=O)CC(=O)C(=O)Nc1cccc(Cl)c1C
inactive: [1] 1.2% | [2] -2.4% | [3] -10.2% | [4] -6.65% | [5] -0.4% | [6] -53.4%

Nc1nc(SCC(=O)O)[nH]c(=O)c1N
inactive: [1] -16.2% | [2] 30.1% | [3] -1.7% | [4] 6.25% | [5] -0.25% | [6] 2.7%

CC(C)(C)OC(=O)NC(Cc1ccccc1)NC(=O)NC(=O)OCc1ccccc1 (stereo not given)
inactive: [1] -25.3% | [2] -9.85% | [3] -6.45% | [4] -0.65% | [5] -13.8% | [6] -27.1%
